Data taken from PubChem BioAssay AID449762 (Southern Research Specialized Biocontainment Screening …, 2010).
Hit rate of the full screen: of about 330,000 compounds, about 1,900 (0.58%) were called active. About 4% were inconclusive and are not listed. Only a sample is shown. Measured potencies and affinities stand elsewhere. Values without a mark were called inactive. No stated cut-off is given here; in the data, inconclusive means inhibition above about 70% without an active follow-up result; inactive means below that.

Assay: M. tuberculosis growth inhibition, HTS (AID 449762);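 further: bacterial growth assessed after seven days of incubation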
Settings: M. tuberculosis H37Rv growth inhibition, 7H9 media; at 25 µM; hits give high values

Point of comparison: `CCN(CC)c1ccc(/C=C/[N+](=O)[O-])cc1`, inhibition 0.21%. Against it:
- CC(CCN1CCC(n2nccc2NC(=O)c2ccccc2Cl)CC1)c1ccccc1 (configuration not stated) — higher, 15.6%
- Cc1nc(SCc2ccccc2F)c2cnn(-c3ccccc3)c2n1 — higher, 9.04%
- COc1cccc(-c2nc(C(=O)NCCCN3CCOCC3)cc3c2[nH]c2ccccc23)c1 — lower, -10%
- Cc1ccc(-c2nc(C(=O)NCCCN3CCOCC3)cc3c2[nH]c2ccccc23)cc1 — lower, -3.27%
- Cc1ccc(OCCn2ncc3ccccc3c2=O)c(C)c1 — higher, 9.3%
- ON=C1c2cc(OCCN3CCCCC3)ccc2-c2ccc(OCCN3CCCCC3)cc21 — higher, 7.74%
- COc1ccc2c(c1)C(=NO)c1cc(OC)ccc1-2 — lower, -4.82%
- CC1CCCC(C)N1C(=O)COC(=O)c1ccccc1O (configuration not stated) — higher, 2.65%
- O=c1[nH]c2ccccc2nc1-c1ccc(Cl)cc1 — higher, 2.14%
- O=c1[nH]c2ccccc2nc1-c1ccccc1 — lower, -0.96%
- O=C(N/N=C/C=C/c1ccco1)C(O)c1ccccc1 (configuration not stated) — higher, 50.7%
- O=C(CCCCCCCC(=O)c1ccccc1)c1ccccc1 — higher, 4.08%
- O=C(CCCCCCC(=O)c1ccccc1)c1ccccc1 — lower, -5.92%
- COCC(=O)NC1(c2nnnn2CCOC(=O)Nc2ccc(Cl)cc2)CCCCC1 — lower, -9.42%
- S=C(NCCNC(=S)Nc1ccccc1Cl)Nc1ccccc1Cl — higher, 4.51%
- S=C(Nc1ccccc1Cl)Nc1ccc(Cl)cc1Cl — lower, -2.8%
- CCC(Sc1nnc2c3ccccc3n(CC)c2n1)C(=O)Nc1sc2c(c1C#N)CCCC2 (configuration not stated) — higher, 1.09%
- O=[N+]([O-])c1ccc(Nc2nc(N3CCOCC3)nc(N3CCOCC3)n2)cc1 — lower, -0.58%
- O=[N+]([O-])c1ccc(Nc2nc(NCCO)nc(N3CCCC3)n2)cc1 — higher, 7.94%
- S=C(Nc1ccccc1Cl)N(CCCN1CCOCC1)Cc1ccco1 — higher, 0.76%
- Cc1ccc(-c2cc(C(=O)NC3=NCCS3)c3cc(Br)ccc3n2)o1 — higher, 8.99%
- Cc1ccc2nc(-c3cccc(Br)c3)cc(C(=O)NC3CC3)c2c1 — lower, -6.86%
- CCN(Cc1ccccc1)C(=O)COC(=O)c1cc(S(=O)(=O)Nc2c(C)n(C)n(-c3ccccc3)c2=O)ccc1C — higher, 5.3%
- CCCCCN(C(=O)CCCSc1nncs1)c1c(N)n(CCCC)c(=O)[nH]c1=O — higher, 3.89%
- CN(C)c1ccc(/C=C/[N+](=O)[O-])cc1 — higher, 39%
- Cc1ccc(/C=N/NC(=O)c2csc(C)c2)o1 — higher, 4.06%
- O=[N+]([O-])c1ccc(Sc2cccc3cccnc23)c([N+](=O)[O-])c1 — higher, 65.5%
- O=c1cc(-c2ccccc2)nc(Sc2ccc([N+](=O)[O-])cc2[N+](=O)[O-])[nH]1 — higher, 57.1%
- O=C(O)c1cc(N2C(=O)C3C4C=CC(C4)C3C2=O)ccc1NCc1cccnc1 (configuration not stated) — higher, 4.01%
- CCN(c1cc(C)cc(C)c1)S(=O)(=O)c1nnc(NC(=O)C(C)(C)C)s1 — higher, 5.8%
- N/C(=N\OS(=O)(=O)c1cc(Cl)ccc1Cl)c1ccncc1 — higher, 1.49%
- Cc1ccc(-c2c(C(=O)N/N=C/c3ccc(OC(C)C)cc3)nnn2-c2nonc2N)cc1 — higher, 5.21%
- Cc1oc(-c2cccc(Cl)c2)nc1CN1CCC(C(=O)N2CCN(c3ccccn3)CC2)CC1 — higher, 16.8%
- CCN1CCN(C(=O)C2CCN(Cc3nc(-c4cccc(Cl)c4)oc3C)CC2)CC1 — lower, -0.4%
- C=CCn1c(O)c(C(C)=NCCc2ccccc2)c(=O)[nH]c1=O — lower, -9.8%
- COc1cccc(NC(=O)c2cc(CN3C(=O)c4ccccc4C3=O)ccc2OC)c1 — lower, -11.3%
- Cc1ccc(C(=O)O/N=C(\N)c2ccc(Br)cc2)cc1 — higher, 17.7%
- Cc1cc(C)cc(C(=O)O/N=C(\N)c2ccc(Br)cc2)c1 — higher, 2.33%
- Cc1ccc(-c2csc3ncnc(NCCC(=O)O)c23)cc1C — higher, 3.2%
- COC(=O)C1=C(C)N(C)C(=O)NC1c1cc2c(cc1Br)OCO2 (configuration not stated) — lower, -1.06%
- COc1cccc(N2CCN(Cc3nc(N)nc(N4CCCc5ccccc54)n3)CC2)c1 — higher, 55.4%
- Nc1nc(CN2CCN(c3cccc(Cl)c3)CC2)nc(N2CCCc3ccccc32)n1 — higher, 34.9%
- O=S(=O)(Cc1cc(Cl)nc(-c2ccncc2)n1)c1ccccc1 — higher, 3.28%
- Cc1ccn2c(NC3CCCC3)c(-c3ccncc3)nc2c1 — lower, -13.9%
- Cc1ccn2c(NC3CCCCC3)c(-c3cccc(SC4CCCCC4)c3)nc2c1 — higher, 48.6%
- CC(C)CC(NS(=O)(=O)c1ccc2c(c1)oc(=O)n2C)C(=O)NCc1cccnc1 (configuration not stated) — lower, -12.4%
